A selection: hits, their analogues and other compounds. The true share with any hit is near 21%.
ELG1 repair inh: inhibitors of ELG1-dependent DNA repair in HEK293T cells | HEK293T ELG1-luciferase reporter, luminescence, 16 h; DNA damage induced by 5-fluorouridine | 2.3% of 330,000 active | Potency, µM (top dose mostly 46.1 µM), most hits filed as inhibitors; further: nearly all actives have a fitted effect of over 55% in size
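DMSO vehicle served as the neutral condition. Each well held 2,000 cells given 5-fluorouridine plus compound; after 16 hr at 37 °C/5% CO2, ONE-Glo was added and luciferase measured 30 min later.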
VP16 counter: inhibits Gal4-VP16 luciferase reporter, ROR gamma counter-screen. Potency, µM (series often up to 53.6 µM), most hits filed as inhibitors. 3.5% of 310,000 active. AID 2546. Drosophila S2 Gal4-VP16 UAS-luciferase, luminescence, 20 h;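 further: Gal4-VP16 expression switched on by copper sulfate through the metallothionein promoter; nearly all actives have a fitted effect of over 50% in size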
RORgamma inh: ROR gamma (mouse) transcription inhibition | Drosophila S2 Gal4-RORgamma UAS-luciferase reporter, 20 h | Potency, µM (series often up to 53.6 µM), usual class: inhibitors | 5.4% of 310,000 active; further: nearly all actives have a fitted effect of over 60% in size
Target sequence (P51450 whole entry, looked up, the tested form may be a part): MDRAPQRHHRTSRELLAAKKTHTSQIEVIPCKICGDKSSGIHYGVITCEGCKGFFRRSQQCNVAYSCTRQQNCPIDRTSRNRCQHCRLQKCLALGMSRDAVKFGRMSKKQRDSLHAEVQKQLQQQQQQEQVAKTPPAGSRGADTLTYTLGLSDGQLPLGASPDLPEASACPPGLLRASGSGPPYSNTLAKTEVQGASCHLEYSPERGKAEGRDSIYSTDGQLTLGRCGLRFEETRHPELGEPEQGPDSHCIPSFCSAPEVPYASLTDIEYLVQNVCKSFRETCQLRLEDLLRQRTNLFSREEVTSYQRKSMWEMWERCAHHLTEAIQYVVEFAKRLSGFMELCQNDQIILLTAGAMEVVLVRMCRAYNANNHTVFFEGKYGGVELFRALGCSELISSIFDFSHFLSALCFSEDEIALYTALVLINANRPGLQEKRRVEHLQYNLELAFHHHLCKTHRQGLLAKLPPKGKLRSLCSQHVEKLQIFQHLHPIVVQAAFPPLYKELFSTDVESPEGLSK
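Stable Schneider cell line, Gal4 DNA-binding domain fused to ROR gamma, UAS-luciferase. Cmpd 1 hr RT → CuSO4 700 uM final → 20 hr RT → luciferase reagent 10 min → luminescence.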
DT40 TDP1 CPT: growth inhibition of DT40 Tdp1-/-;hTDP1 cells with camptothecin (screen for TDP1 inhibitors) | chicken DT40 Tdp1-/-;hTDP1 cells + 20 nM CPT, ATP luminescence, 48 h | Potency, µM (series often up to 46.2 µM), most hits filed as inhibitors | 12% of 420,000 active | AID 686979; further: nearly all actives have a fitted effect of over 55% in size
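Chicken DT40 Tdp1-/- cells stably complemented with human TDP1 were seeded at 400 cells/well in medium containing 20 nM camptothecin, exposed to pin-transferred compounds, and grown at 37 °C for at least 48 hr. Viability was read as ATP luminescence.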
IL1B secr inh: inflammasome signaling inhibition, IL-1 beta readout; 4.7% of 360,000 active; THP-1 LPS/ATP IL-1B secretion, AlphaLISA, 16 h; hits give low values; activity change, % at 57.5 µM; in the data active means activity change below about -50%; inconclusive means mostly about -30% to -49%
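THP-1 cells pretreated 1 hr with compounds (up to 57.5 uM final), then stimulated with LPS (250 ng/mL final) plus ATP (1.25 mM final); secreted IL-1B measured by AlphaLISA after 16 hr, decreased signal indicating inhibition.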
DT40 TDP1 no CPT: qHTS for Inhibitors of human tyrosyl-DNA phosphodiesterase 1 (TDP1): qHTS in cells in absence of CPT. DT40 Tdp1-/- hTDP1 cells, no CPT, ATP luminescence, 48 h. Potency, µM (series often up to 46.2 µM), usual class: inhibitors. 15% of 420,000 active; further: nearly all actives have a fitted effect of over 55% in size
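Camptothecin absent (DMSO only). Human TDP1-complemented DT40 knockout cells, 400 cells/well, 37 °C for minimum 48 hr; ATP measured via CellTiter-Glo, 30 min dark incubation, luminescence.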
Numbers stand for hits; [ ] = dose if it differs, or a comment. Unless noted, the call rests on the fitted dose curve; in most records, active means well fitted curve in the direction sought with a large enough effect; inconclusive means small, poorly fitted or top-dose-only effect, or another doubt; inactive means no such curve, though single readings can be large; an effect the other way counts as inactive or inconclusive.

CCOC(=O)c1sc(NC(=O)CNCc2ccccn2)c(C(=O)OCC)c1C was read as ELG1 repair inh 12µM, VP16 counter inconclusive, RORgamma inh 7.9µM, DT40 TDP1 CPT inconclusive, IL1B secr inh inactive and DT40 TDP1 no CPT 26µM.
For CC(C)C(=O)Nc1nc(-c2ccc3c(c2)CCN3C(=O)C2CC2)cs1 the results were ELG1 repair inh inactive, VP16 counter inactive, RORgamma inh inactive, DT40 TDP1 CPT 12µM, IL1B secr inh inactive and DT40 TDP1 no CPT 13µM.
Cc1cccc(N2CCN(C(=O)c3cc4n(n3)C(C(F)(F)F)CC(c3ccco3)N4)CC2)c1C (centres undefined) was read as ELG1 repair inh 21µM, VP16 counter inconclusive, RORgamma inh inactive, DT40 TDP1 CPT 21µM, IL1B secr inh -55 and DT40 TDP1 no CPT 15µM.
CC1(C)Nc2ccccc2C(=O)N1c1ccccc1 was read as ELG1 repair inh inactive, VP16 counter inactive, RORgamma inh inactive, DT40 TDP1 CPT inactive, IL1B secr inh inactive and DT40 TDP1 no CPT inactive.
O=C(COC(=O)c1ccc(O)cc1)Nc1ccccc1 was read as ELG1 repair inh inconclusive, VP16 counter inactive, RORgamma inh inactive, DT40 TDP1 CPT inactive, IL1B secr inh inactive and DT40 TDP1 no CPT inactive.
Screening O=C(CCC(=O)OCC(=O)c1ccc([N+](=O)[O-])cc1)Nc1ccccc1Cl returned ELG1 repair inh inactive, VP16 counter inactive, RORgamma inh inactive, DT40 TDP1 CPT 18µM, IL1B secr inh inactive and DT40 TDP1 no CPT inconclusive.
Screening O=C(/C=C/c1ccccc1)NC(NC(=S)Nc1ccc(Cl)cc1Cl)C(Cl)(Cl)Cl (centres undefined) returned ELG1 repair inh inconclusive, VP16 counter 5.01µM, RORgamma inh inconclusive, DT40 TDP1 CPT 20.6µM, IL1B secr inh inactive and DT40 TDP1 no CPT 18.4µM.
`Cc1ccc2c(c1)CN(CCNC(=O)c1c(-c3ccccc3)noc1C)CC(C)O2` (centres undefined) gave DT40 TDP1 CPT inactive[9.04 µM] and DT40 TDP1 no CPT inactive.
O=C(Cc1cccc(NC(=O)C2CCCN(C(=O)C3CCC3)C2)c1)Nc1ccc(C(=O)N2CCCCC2)cc1 (centres undefined) was read as DT40 TDP1 CPT inconclusive, IL1B secr inh inactive and DT40 TDP1 no CPT inactive.
For O=C(CCn1c(=O)oc2ccccc21)N(Cc1ccccc1)c1ccccc1 the results were ELG1 repair inh inconclusive, VP16 counter inactive, RORgamma inh inconclusive, DT40 TDP1 CPT inconclusive, IL1B secr inh inactive and DT40 TDP1 no CPT inconclusive.
For CCOC(=O)c1ccc(S(=O)(=O)N2CCC(C(=O)NCC3COc4ccccc4O3)CC2)cc1 (centres undefined) the results were DT40 TDP1 CPT 21µM, IL1B secr inh inactive and DT40 TDP1 no CPT 23µM.
`Cc1nc(NC(=O)c2ccccc2)sc1C1(C)CC(c2c(Cl)cccc2Cl)=NO1` (centres undefined) gave ELG1 repair inh inconclusive, VP16 counter inactive, RORgamma inh inactive, DT40 TDP1 CPT 23µM, IL1B secr inh inactive and DT40 TDP1 no CPT inconclusive.
Screening O=C(Nc1cccc2c1CCCC2)c1cc(C2CCCCN2S(=O)(=O)c2cccs2)on1 (centres undefined) returned DT40 TDP1 CPT 16µM, IL1B secr inh inactive and DT40 TDP1 no CPT 23µM.
Screening O=C(C1CC1)N(Cc1nc2ccccc2c(=O)[nH]1)Cc1cccs1 returned ELG1 repair inh inactive, VP16 counter inactive, RORgamma inh inconclusive, DT40 TDP1 CPT inconclusive, IL1B secr inh inactive and DT40 TDP1 no CPT inconclusive.
COc1cc(C(=O)N(C)CC2CCN(CCc3cccc(C(F)(F)F)c3)CC2)ccc1C was read as ELG1 repair inh inactive, VP16 counter inactive, RORgamma inh inactive, DT40 TDP1 CPT inconclusive, IL1B secr inh -86 and DT40 TDP1 no CPT inconclusive.
Screening O=C(COc1ccccc1F)Nc1ccc2nc(SCC(=O)N3CCOCC3)sc2c1 returned DT40 TDP1 CPT 18µM and DT40 TDP1 no CPT 12µM.
Cc1ccc(C(=O)N/N=C\c2sccc2C)cn1 was read as ELG1 repair inh inconclusive, VP16 counter inconclusive, RORgamma inh inconclusive, DT40 TDP1 CPT inactive, IL1B secr inh inactive and DT40 TDP1 no CPT inactive.
For Cc1ccc(C2NC(=O)c3ccccc3N2)s1 (centres undefined) the results were ELG1 repair inh inconclusive, VP16 counter inactive, RORgamma inh inconclusive, DT40 TDP1 CPT 5.8µM, IL1B secr inh inactive and DT40 TDP1 no CPT 4.6µM.
